The results in this text go back to PubChem BioAssay (Tox21).

Results filed as inconclusive are left out. A number with no mark means an inactive call. The source made the active and inactive calls. Unless noted, the call rests on the fitted dose curve; in most records, active means well fitted curve in the direction sought with a large enough effect in the repeat runs; inconclusive means weak or mixed curves; inactive means no such curve, though single readings can be large; an effect the other way counts as inactive or inconclusive.

Test [1] in a line: qHTS assay to identify small molecule antagonists of the thyroid receptor (TR) signaling pathway - cell viability counter screen (AID 743064). Further: nearly all actives have a fitted effect of over 50% in size. The essentials:
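Counter screen for cytotoxicity: compound plus T3 (1 nM final) on GH3.TRE-Luc cells, 23.5 h at 37 °C, then fluorescence viability readout with CellTiter-Fluor.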

Test [2] is described as follows: qHTS assay to identify small molecule antagonists of the thyroid receptor (TR) signaling pathway (AID 743065). Further: series mostly up to about 70 µM; nearly all actives have a fitted effect of over 55% in size. The method in brief:
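GH3.TRE-Luc rat pituitary cells (two TREs driving luciferase) were dosed with compound, then stimulated with 1 nM T3 (final) for 23.5 h at 37 C. ONE-Glo luminescence was the read-out, with CellTiter-Fluor fluorescence as the cytotoxicity counter-screen.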
A general note: qHTS replaces the single test concentration by a dilution series.

The test system of test [3] is thyroid hormone receptor (rat, GH3 cells). As to the kind of experiment: qHTS assay to identify small molecule agonists of the thyroid receptor (TR) signaling pathway (AID 743066; calls by dose curve).
For test [4], the target named is Estrogen receptor (Homo sapiens) (UniProt P03372). As to the kind of experiment: qHTS assay to identify small molecule antagonists of the estrogen receptor alpha (ER-alpha) signaling pathway (AID 743069; active means well fitted curve in the direction sought with a large enough effect in the signal ratio in the repeat runs, not every such curve was filed as active; the % refers to the signal ratio). The method in brief: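 Beta-lactamase FRET fluorescence is read after 2 hr at room temperature with LiveBLAzer B/G substrate. Before that, ER-alpha-bla HEK293 cells sit 4 hr after plating, then receive compound plus 17beta-estradiol and incubate 18 hr at 37C.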

Test [5] can be described thus: qHTS assay to identify small molecule antagonists of the estrogen receptor alpha (ER-alpha) signaling pathway - cell viability counter screen (AID 743074; calls by dose curve;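 further: HEK293 cells carrying ER-alpha-UAS-bla reporter stimulated with 17beta-estradiol; nearly all actives have a fitted effect of over 45% in size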).
For test [6], the target named is Estrogen receptor (Homo sapiens) (UniProt P03372). The experiment in a line: qHTS assay to identify small molecule agonists of the estrogen receptor alpha (ER-alpha) signaling pathway (AID 743075; calls by dose curve;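 further: HEK293 GripTite cells with ER-alpha and UAS-driven beta-lactamase reporter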; further: potency means the concentration at half of the fitted maximal effect).
The target is the same in test [7]. As to the kind of experiment: qHTS assay to identify small molecule agonists of the estrogen receptor alpha (ER-alpha) signaling pathway using the BG1 cell line (AID 743079). Further: nearly all actives have a fitted effect of over 20% in size. Further: potency means the concentration at half of the fitted maximal effect.
The nature of test [8]: qHTS assay to identify small molecule antagonists of the estrogen receptor alpha (ER-alpha) signaling pathway using the BG1 cell line (AID 743080; calls by dose curve;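 further: BG1 cells stimulated with 17beta-estradiol alongside compound; series mostly up to about 70 µM; nearly all actives have a fitted effect of over 25% in size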). The method in brief: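 Luminescence from a 4×ERE-luciferase reporter in BG1-Luc-4E2 cells served as read-out. Cells, pre-cultured 5 days in stripped-serum phenol-red-free medium, were exposed to compound with 17beta-estradiol co-stimulation for 21.5 h at 37 C.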

Test [9] in a line: qHTS assay to identify small molecule antagonists of the estrogen receptor alpha (ER-alpha) signaling pathway using the BG1 cell line - cell viability counter screen (AID 743081).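 Further: compound given together with 17beta-estradiol as the ER stimulus; series mostly up to about 70 µM; nearly all actives have a fitted effect of over 45% in size.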
Test [10] addresses Aromatase (Homo sapiens) (UniProt P11511). As to the kind of experiment: qHTS assay to identify aromatase inhibitors (AID 743083). Further: series mostly up to about 70 µM; nearly all actives have a fitted effect of over 55% in size.
The nature of test [11]: qHTS assay to identify aromatase inhibitors - cell viability counter screen (AID 743084).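 Further: cells stimulated with testosterone during compound exposure; nearly all actives have a fitted effect of over 55% in size.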
Test [12] concerns the target Aryl hydrocarbon receptor (Homo sapiens) (UniProt P35869). The experiment in a line: qHTS assay to identify small molecule that activate the aryl hydrocarbon receptor (AhR) signaling pathway (AID 743085).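 Further: HG2L7.5c1 human HepG2 liver cells with stably integrated DRE-driven firefly reporter; series mostly up to about 70 µM; nearly all actives have a fitted effect of over 15% in size.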 The method in brief:
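Measured in HG2L7.5c1 cells: CellTiter-Fluor signal (30 min incubation, 37C) for viability, then luciferase luminescence (30 min, room temperature). Compound contact time was 24 h at 37C, following a 5 h pre-incubation.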

A short description of test [13]: qHTS assay to identify small molecule that activate the aryl hydrocarbon receptor (AhR) signaling pathway - cell viability counter screen (AID 743086).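 Further: HepG2 liver cells carrying the AhR DRE luciferase reporter; series mostly up to about 70 µM; nearly all actives have a fitted effect of over 45% in size.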 The essentials: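 HepG2-AhR-luc (HG2L7.5c1) cells, 4000/well, treated 24 h at 37 C with compound; viability measured as CellTiter-Fluor fluorescence after 30 min in the same wells as the luciferase read.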
Test [14] addresses Peroxisome proliferator-activated receptor gamma (Homo sapiens) (UniProt P37231). The experiment in a line: qHTS assay to identify small molecule agonists of the peroxisome proliferator-activated receptor gamma (PPARg) signaling pathway (AID 743094; active means well fitted activation curve with a large enough effect in the signal ratio in the repeat runs, not every such curve was filed as active; the % refers to the signal ratio). The method in brief: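 HEK293H PPARg-bla cells, 5 h settle at 37C/5% CO2; compound (DMSO) 17 h, 37C; B/G FRET substrate 1 h RT; fluorescence intensity read-out. qHTS format.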

For test [15] the target is unchanged. The experiment in a line: qHTS assay to identify small molecule antagonists of the peroxisome proliferator-activated receptor gamma (PPARg) signaling pathway (AID 743191; calls by dose curve; further: series mostly up to about 63 µM; nearly all actives have a fitted effect of over 30% in size). The method in brief:
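GeneBLAzer PPARg UAS-bla HEK293H cells, 5 h post-plating, exposed to compounds 17 h at 37C. LiveBLAzer B/G FRET substrate added for 1 h at room temperature; beta-lactamase reporter read by fluorescence intensity.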

Test [16] can be described thus: qHTS assay for small molecule agonists of the antioxidant response element (ARE) signaling pathway (AID 743202; active means well fitted activation curve with a large enough effect in the signal ratio in the repeat runs, not every such curve was filed as active; the % refers to the signal ratio). The essentials:
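HepG2 ARE-bla reporter line, 2,000 cells/well; 5 h preincubation 37 C/5% CO2; compound (DMSO) 16 h 37 C; B/G FRET substrate 2 h RT; fluorescence intensity.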

A short description of test [17]: qHTS assay for small molecule agonists of the antioxidant response element (ARE) signaling pathway - cell viability counter screen (AID 743203; calls by dose curve; further: nearly all actives have a fitted effect of over 55% in size). The essentials:
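Luminescence read-out (CellTiter-Glo, 30 min at room temperature) measured cell viability in the same wells as the ARE beta-lactamase reporter. HepG2 ARE-bla cells were treated with compounds for 16 hrs at 37C/5% CO2.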

Test [18] in a line: qHTS assay for small molecule activators of the heat shock response signaling pathway - cell viability counter screen (AID 743209). Further: nearly all actives have a fitted effect of over 50% in size. The method in brief:
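HSE-bla HeLa; 1500 cells/well; overnight 37 C, 5% CO2; compound 5 h 37 C; LiveBLAzer B/G substrate 2.5 h RT; CellTiter-Glo 30 min RT; luminescence.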

Test [19] can be described thus: qHTS assay for small molecule activators of the heat shock response signaling pathway (AID 743210; active means well fitted activation curve with a large enough effect in the signal ratio in the repeat runs, with a control signal flat, not every such curve was filed as active; the % refers to the signal ratio; further: series mostly up to about 63 µM). The method in brief: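 Beta-lactamase reporter read-out: FRET substrate fluorescence after 2.5 h at RT, following 5 h compound treatment at 37 C of HeLa cells carrying HSE-driven bla reporter; quantitative HTS format.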
A short description of test [20]: qHTS assay to identify small molecule antagonists of the peroxisome proliferator-activated receptor gamma (PPARg) signaling pathway - cell viability counter screen (AID 743194). Further: nearly all actives have a fitted effect of over 55% in size. The method in brief:
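Cytotoxicity counter screen in PPARg-bla HEK293H cells, same wells as reporter assay. Compounds plus 50 nM rosiglitazone (final) for 17 h at 37 C, then viability read by CellTiter-Glo luminescence.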

Peroxisome proliferator-activated receptor gamma (Homo sapiens), sequence (P37231 whole entry, looked up): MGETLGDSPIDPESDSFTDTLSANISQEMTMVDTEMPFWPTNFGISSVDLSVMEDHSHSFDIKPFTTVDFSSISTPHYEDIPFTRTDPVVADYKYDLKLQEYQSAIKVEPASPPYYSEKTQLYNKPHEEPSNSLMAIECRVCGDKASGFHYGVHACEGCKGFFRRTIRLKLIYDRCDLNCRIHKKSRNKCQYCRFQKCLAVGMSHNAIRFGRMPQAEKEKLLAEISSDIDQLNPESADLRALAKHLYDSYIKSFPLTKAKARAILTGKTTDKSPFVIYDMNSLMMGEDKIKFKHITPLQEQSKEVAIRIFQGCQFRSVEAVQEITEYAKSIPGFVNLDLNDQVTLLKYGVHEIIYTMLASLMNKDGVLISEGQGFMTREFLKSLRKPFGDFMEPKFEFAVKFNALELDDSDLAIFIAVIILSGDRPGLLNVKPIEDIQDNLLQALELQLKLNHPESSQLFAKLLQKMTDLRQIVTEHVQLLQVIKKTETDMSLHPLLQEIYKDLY
Aryl hydrocarbon receptor (Homo sapiens), sequence (P35869 whole entry, looked up): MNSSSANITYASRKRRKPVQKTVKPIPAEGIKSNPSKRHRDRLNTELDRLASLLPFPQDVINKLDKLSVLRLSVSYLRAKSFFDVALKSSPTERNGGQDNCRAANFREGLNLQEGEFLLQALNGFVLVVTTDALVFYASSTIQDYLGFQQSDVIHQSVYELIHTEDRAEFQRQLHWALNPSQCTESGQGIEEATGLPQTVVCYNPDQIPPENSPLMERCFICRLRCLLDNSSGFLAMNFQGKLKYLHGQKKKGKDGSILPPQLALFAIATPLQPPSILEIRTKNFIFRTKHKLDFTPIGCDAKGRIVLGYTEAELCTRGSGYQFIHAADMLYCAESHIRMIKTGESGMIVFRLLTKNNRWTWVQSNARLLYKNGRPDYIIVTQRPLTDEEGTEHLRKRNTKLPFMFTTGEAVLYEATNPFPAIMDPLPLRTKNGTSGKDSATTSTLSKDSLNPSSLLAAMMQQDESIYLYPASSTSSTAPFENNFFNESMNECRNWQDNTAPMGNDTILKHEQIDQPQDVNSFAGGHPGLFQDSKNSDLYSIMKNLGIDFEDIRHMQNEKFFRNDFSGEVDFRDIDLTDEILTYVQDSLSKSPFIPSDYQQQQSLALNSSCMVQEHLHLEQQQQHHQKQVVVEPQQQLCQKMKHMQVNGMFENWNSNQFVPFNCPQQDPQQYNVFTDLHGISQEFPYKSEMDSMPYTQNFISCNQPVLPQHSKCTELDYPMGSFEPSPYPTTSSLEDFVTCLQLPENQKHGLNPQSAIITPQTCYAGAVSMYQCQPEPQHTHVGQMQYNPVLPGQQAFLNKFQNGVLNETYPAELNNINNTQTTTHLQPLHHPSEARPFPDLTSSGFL
Aromatase (Homo sapiens), sequence (P11511 whole entry, looked up): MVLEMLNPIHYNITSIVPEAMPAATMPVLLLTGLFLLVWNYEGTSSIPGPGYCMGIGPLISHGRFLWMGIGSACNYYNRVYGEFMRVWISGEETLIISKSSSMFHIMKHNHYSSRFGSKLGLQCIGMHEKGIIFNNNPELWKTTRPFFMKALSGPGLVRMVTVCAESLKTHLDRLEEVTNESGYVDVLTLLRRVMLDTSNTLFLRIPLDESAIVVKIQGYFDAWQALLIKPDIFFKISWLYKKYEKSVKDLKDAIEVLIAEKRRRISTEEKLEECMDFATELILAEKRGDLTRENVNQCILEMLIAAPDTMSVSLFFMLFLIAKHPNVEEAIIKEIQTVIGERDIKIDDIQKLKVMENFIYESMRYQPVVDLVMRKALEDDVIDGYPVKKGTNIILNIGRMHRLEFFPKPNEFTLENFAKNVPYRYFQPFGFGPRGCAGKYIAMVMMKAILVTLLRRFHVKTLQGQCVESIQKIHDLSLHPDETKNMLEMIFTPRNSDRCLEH
Estrogen receptor (Homo sapiens), sequence (P03372 whole entry, looked up): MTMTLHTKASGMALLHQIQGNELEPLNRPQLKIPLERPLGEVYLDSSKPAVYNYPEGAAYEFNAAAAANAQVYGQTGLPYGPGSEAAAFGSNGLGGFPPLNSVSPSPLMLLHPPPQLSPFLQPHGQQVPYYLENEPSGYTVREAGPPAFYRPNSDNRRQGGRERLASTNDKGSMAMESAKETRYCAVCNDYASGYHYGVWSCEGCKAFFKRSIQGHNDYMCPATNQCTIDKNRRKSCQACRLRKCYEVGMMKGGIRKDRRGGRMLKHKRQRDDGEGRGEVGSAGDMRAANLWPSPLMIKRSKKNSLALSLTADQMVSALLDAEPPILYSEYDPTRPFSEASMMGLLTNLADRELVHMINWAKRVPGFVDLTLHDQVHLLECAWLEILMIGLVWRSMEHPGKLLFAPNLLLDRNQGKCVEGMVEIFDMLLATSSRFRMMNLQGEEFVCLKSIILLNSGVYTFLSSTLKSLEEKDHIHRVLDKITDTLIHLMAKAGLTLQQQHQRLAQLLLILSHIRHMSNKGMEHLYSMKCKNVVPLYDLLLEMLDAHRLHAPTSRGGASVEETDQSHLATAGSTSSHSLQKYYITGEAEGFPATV

Regarding `CCC(C)C1CCCCC1=O` (centres undefined), the Potency result in test [1], in test [2], in test [6], in test [7], in test [9] and in test [10] was “inactive” in each case. For the same molecule, the Potency result in [11], in test [12], in test [13], in test [15], in test [16] and in test [17] was “inactive” throughout. The result in test [3], in test [4], in [5], in [8], in test [14] and in test [18] was inactive. The call in test [19] was inactive.
Regarding `CC(=O)Nc1ccc(S(N)(=O)=O)cc1`, the Potency result in [1], in [2], in test [6], in [7], in test [9] and in test [10] was “inactive” throughout. Further, the Potency entry in test [11], in [12], in test [13], in test [15], in test [16] and in test [17] was “inactive” in each case. Further, the outcome in [3], in test [4], in test [5], in [8], in [14] and in [20] was inactive. Besides, the call in test [18] and in test [19] was inactive.
Regarding `COC(=O)NN`, the Potency entry in test [1], in test [2], in test [6], in [7], in test [9] and in test [10] was “inactive” each time. Besides, the Potency result in [11], in test [12], in test [13], in [15], in test [16] and in test [17] was “inactive” each time. Besides, the molecule was called inactive in [3], in test [4], in [5], in [8], in test [14] and in test [20]. For the same molecule, the outcome in test [18] and in [19] was inactive.
`CC1(C)C(O)C(C)(C)C1O` (centres undefined): the Potency result in test [1], in test [2], in test [6], in test [7], in test [9] and in test [10] was “inactive” each time. Further, the Potency entry in [11], in test [12], in test [13], in test [15], in test [16] and in test [17] was “inactive” throughout. Moreover, the molecule was called inactive in test [3], in [4], in test [5], in test [8], in [14] and in [20]. The molecule was called inactive in test [18] and in [19].
Consider `O=c1cc(CO)occ1O`, for which the Potency entry in test [1], in test [2], in test [6], in [7], in [9] and in test [10] was “inactive” in each case. Also, the Potency entry in test [11], in test [12], in test [13], in test [15] and in test [17] was “inactive” throughout. Also, the result in test [3], in test [4], in test [5], in test [8], in [14] and in test [20] was inactive. Moreover, the outcome in test [18] and in test [19] was inactive.
For the molecule `CC(C)(C)c1nnc(NS(=O)(=O)c2ccccc2)s1`, the Potency result in test [1], in [2], in test [6], in test [7], in [9] and in test [10] was “inactive” throughout. Further, the Potency result in [11], in test [12], in [13] and in test [17] was “inactive” each time. For the same molecule, the molecule was called inactive in [3], in [4], in test [5], in [8], in [14] and in test [20]. In addition, the outcome in test [18] and in test [19] was inactive.
`c1ccc([C@H]2CN3CCSC3=N2)cc1`: the Potency result in test [1], in test [2], in test [9], in test [10], in test [11] and in [12] was “inactive” throughout. Moreover, the Potency entry in test [13] and in test [17] was “inactive” throughout. Also, the molecule was called inactive in [3], in test [4], in test [5], in test [8], in test [14] and in [20]. Further, the molecule was classed as inactive in test [18] and in test [19]. The Potency in test [6] was 0.0601 µM [fluorescent] (active); in [7], 11.9 µM (active).
